# Laboratory results published in PubChem BioAssay AID1347413 (National Center for Advancing Translational Sciences (NCATS), 2020).
# Active and inactive are the calls of the source. Calls follow the shape of the dose curve; as a rule, active = well fitted curve in the direction sought with a large enough effect; inactive = no such curve, though single readings can be large or run the other way.
# Assay: qHTS to identify inhibitors of the type 1 interferon - major histocompatibility complex class I in skeletal muscle: tertiary screen by RT-qPCR, retest select compounds
# Details: C25cl48 myoblasts, IFN-beta, HLA-B RT-qPCR, 24 h
# Text: Assay Submitter (PI): Travis B. Kinder Ph.D. & James Inglese Ph.D. Assay Development and Screening Technology Laboratory (ADST) National Center for Advancing Translational Sciences (NCATS), Rockville, MD National Institute of Health (NIH), Bethesda, Maryland Idiopathic inflammatory myopathies, collectively referred to as myositis, are a group of rare autoimmune diseases characterized by skeletal muscle inflammation, weakness, and usually accompanied by systemic pathologies of the skin, lungs, or vasculature. Current immunosuppressive therapies and glucocorticoids are often not curative and are accompanied by harsh side effects, especially in children with juvenile myositis. We initiated a drug repurposing and development program to identify more targeted, less toxic therapeutics to treat myositis. Although its cause is not known, muscle from a subset of patients have an abundance of the inflammatory type 1 interferon (IFN) and a down-stream product major histocompatibility complex class I (MHC class I), which are both thought to contribute to damage and weakness. We conducted quantitative high throughput screening (qHTS) on 6,576 compounds (4,679 unique) through a series of cell-based assays to identify those that inhibit the IFN-stimulated expression of MHC class I in muscle precursor cells (myoblasts). […]
smiles,measurement,value
CC(C)[C@]12O[C@H]1[C@@H]1O[C@@]13[C@@]1(C)CCC4=C(COC4=O)[C@@H]1C[C@@H]1O[C@@]13C2=O,Potency,654 nM (active)
